Measurements from PubChem BioAssay (NCATS).
Inconclusive results are not listed. Calls of active or inactive are those of the source. The call rests on the fitted dose curve; in most records, active means well fitted curve in the direction sought with a large enough effect; inconclusive means small, poorly fitted or top-dose-only effect, or another doubt; inactive means no such curve, though single readings can be large; an effect the other way counts as inactive or inconclusive.

Key:
[1] = Tertiary RLuc qRT-PCR qHTS assay for Zika virus inhibitors (AID 1347169); further: nearly all actives have a fitted effect of over 55% in size; further: potency means the concentration at half of the fitted maximal effect; on activity change, negative = inhibition: top concentration of the series differs between compounds; on the % scale 0 is the no-effect control and ±100 the full control effect
Summary of the method: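 Orthogonal cell-based readout: luminescence measured 1-1.5 hrs after adding live-cell Renilla substrate to Vero cells that had been infected with ZIKV-RLuc (MOI 1-2) post-compound, incubated 48-72 hrs at 37 degrees C.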

[2] = OV-KATE Cancer Cell Toxicity qHTS against the NCATS CANVASS Library (AID 1347345); further: on the % scale 0 is the no-effect control and ±100 the full control effect
Summary of the method: (§1)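 Toxicity is measured over 72 h of compound exposure at 37 degrees C under 5% CO2. Each well holds 1000 cells, pre-incubated for 4 hours before dosing across an 11-point range. CellTiter-Glo luminescence gives viability.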

[3] = HPAF-II Cancer Cell Toxicity qHTS against the NCATS CANVASS Library (AID 1347346); further: on the % scale 0 is the no-effect control and ±100 the full control effect; nearly all actives have a fitted effect of over 55% in size
Summary of the method: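 HPAF-II cells were seeded at 1000 cells/well, allowed to settle for 4 h at 37 degrees C, then exposed to compounds in an 11-point series for 72 h. Viability was read by CellTiter-Glo luminescence.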

[4] = UWB1.289 Cancer Cell Toxicity qHTS against the NCATS CANVASS Library (AID 1347347); details: outcome: dose series up to 38.3 µM; further: nearly all actives have a fitted effect of over 60% in size
Summary of the method: as §1

[5] = OV-SAHO Cancer Cell Toxicity qHTS against the NCATS CANVASS Library (AID 1347348); further: on the % scale 0 is the no-effect control and ±100 the full control effect; nearly all actives have a fitted effect of over 55% in size
Summary of the method: as §1

[6] = Panc-1005 Cancer Cell Toxicity qHTS against the NCATS CANVASS Library (AID 1347349); further: on the % scale 0 is the no-effect control and ±100 the full control effect; nearly all actives have a fitted effect of over 60% in size
Summary of the method: as §1

[7] = SW1088 Cancer Cell Toxicity qHTS against the NCATS CANVASS Library (AID 1347350); details: outcome: dose series up to 76 µM; further: nearly all actives have a fitted effect of over 75% in size
Summary of the method: as §1

[8] = U-118MG Cancer Cell Toxicity qHTS against the NCATS CANVASS Library (AID 1347351); further: on the % scale 0 is the no-effect control and ±100 the full control effect
Summary of the method: as §1

[9] = COV-362 Cancer Cell Toxicity qHTS against the NCATS CANVASS Library (AID 1347352); further: on the % scale 0 is the no-effect control and ±100 the full control effect
Summary of the method: (§2)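 Cells were seeded at 1000 per well and allowed to settle 4 hours at 37 degrees C before pin transfer of compounds as an 11-point series. Viability was read by CellTiter-Glo luminescence after 72 hours' exposure.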

[10] = A2780 Cisplatin Sensitive Ovarian Cancer Cell Toxicity qHTS against the NCATS CANVASS Library (AID 1347353); details: A2780 ovarian cancer viability, ATPLite luminescence, 72 h; at 91.4 µM (top of the series) unless noted; further: nearly all actives have a fitted effect of over 60% in size
Summary of the method: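 A2780 cisplatin-sensitive cells (750 per well) were seeded, left 4 h at 37 °C, then pin-dosed in an 11-point series. After 72 h at 37 °C/5% CO2, viability was measured as ATPLite luminescence.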

[11] = UWB1.289-WTBRCA1 Cancer Cell Toxicity qHTS against the NCATS CANVASS Library (AID 1347354); details: UWB1.289-WTBRCA1 viability, CellTiter-Glo luminescence, 72 h; at 76 µM (top of the series) unless noted
Summary of the method: as §2

[12] = HEK-293 Cancer Cell Toxicity qHTS against the NCATS CANVASS Library (AID 1347355); details: outcome: dose series up to 91.4 µM; further: nearly all actives have a fitted effect of over 65% in size
Summary of the method: as §2

[13] = HPAF-II 24hr Apoptosis Induction qHTS against the NCATS CANVASS Library (AID 1347356); further: 0% is about no effect
Summary of the method: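 HPAF-II cells (500/well) in DMEM + 10% FBS were treated with an 11-point compound series for 24 hours at 37 degrees C. Caspase-3/7 activity was then read by Caspase-Glo DEVD luminescence after 15 min.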

[14] = HEK293 18hr Apoptosis Induction qHTS against the NCATS CANVASS Library (AID 1347357); further: 0% is about no effect
Summary of the method: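 Caspase-Glo 3/7 luminescence (15 min, room temperature) measured apoptosis after an 18-hour, 37 degrees C exposure of HEK293 cells (500 cells/well) to compounds in 11 points.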

[15] = HPAF-II 12hr Apoptosis Induction qHTS against the NCATS CANVASS Library (AID 1347358); further: 0% is about no effect
Summary of the method: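 HPAF-II cells (500/well, DMEM + 10% FBS) were exposed to compounds for 12 hours at 37 degrees C. Caspase-3/7 activity was then read by Caspase-Glo 3/7 luminescence after 15 min at room temperature.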

[16] = HEK293 24hr Apoptosis Induction qHTS against the NCATS CANVASS Library (AID 1347359); further: 0% is about no effect
Summary of the method: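 HEK293 cells (500/well, DMEM + 10% FBS) were exposed to compounds in an 11-point series for 24 hours at 37 degrees C, then caspase-3/7 activity was read by Caspase-Glo DEVD luciferase luminescence after 15 min.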

[17] = HPAF-II 18hr Apoptosis Induction qHTS against the NCATS CANVASS Library (AID 1347360); further: 0% is about no effect
Summary of the method: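 Caspase-3/7 activation was measured with luminescent Caspase-Glo 3/7 reagent (15 min, RT) in HPAF-II cancer cells (500 cells/well). Before detection, cells had been treated for 18 h at 37 C with compounds (11 points).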

[18] = HEK293 12hr Apoptosis Induction qHTS against the NCATS CANVASS Library (AID 1347361); further: 0% is about no effect
Summary of the method: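 HEK293 cells (500/well, DMEM + 10% FBS) were exposed to natural products across an 11-point series for 12 hours at 37 degrees C. Caspase-3/7 activity was then measured with DEVD luciferase luminescence after 15 min at room temperature.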

[19] = target: Luciferin 4-monooxygenase (Photinus pyralis) (UniProt P08659); experiment: Firefly luciferase counterscreen qHTS: Assay Interference Panel against the NCATS CANVASS Library (AID 1347363); further: 0% is about no effect
Luciferin 4-monooxygenase (Photinus pyralis), sequence (P08659 whole entry, looked up): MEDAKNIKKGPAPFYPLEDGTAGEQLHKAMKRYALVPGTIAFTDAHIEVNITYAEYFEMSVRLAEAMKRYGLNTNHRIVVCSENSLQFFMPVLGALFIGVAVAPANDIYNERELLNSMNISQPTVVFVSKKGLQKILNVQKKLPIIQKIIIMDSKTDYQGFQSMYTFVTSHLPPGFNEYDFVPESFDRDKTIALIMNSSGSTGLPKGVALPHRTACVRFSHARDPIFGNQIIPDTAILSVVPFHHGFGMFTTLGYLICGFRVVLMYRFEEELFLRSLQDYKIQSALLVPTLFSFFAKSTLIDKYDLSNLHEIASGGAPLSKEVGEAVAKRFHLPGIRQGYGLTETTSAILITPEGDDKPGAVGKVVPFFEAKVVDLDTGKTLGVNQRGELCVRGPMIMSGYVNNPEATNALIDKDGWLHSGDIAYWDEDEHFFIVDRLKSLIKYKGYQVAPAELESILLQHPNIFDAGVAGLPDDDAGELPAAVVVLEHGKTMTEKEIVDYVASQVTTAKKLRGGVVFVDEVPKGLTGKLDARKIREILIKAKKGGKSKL
Summary of the method: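 Purified P. pyralis luciferase was added to compounds (11-point series) preincubated 15 min at room temperature with substrate containing 0.013 mM D-luciferin and 0.013 mM ATP; luminescence was read after 5 min.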

[20] = test system: NAD(P)H diaphorase (Clostridium kluyveri); experiment: Diaphorse counterscreen qHTS: Assay Interference Panel against the NCATS CANVASS Library (AID 1347362); further: 0% is about no effect
Summary of the method: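 Clostridium kluyveri diaphorase in PBS with 0.01% Tween-20 was preincubated 15 min at room temperature in the dark with compounds (11-point series). Resorufin fluorescence (ex 525/20, em 598/25) was read 5 min after adding resazurin/NADH.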

Cc1cccc(C(=O)NCN2CCN(c3ccccc3C#N)CC2)c1
inactive: Potency [1]

C=CCN1CCc2c(cc(O)c(O)c2Br)[C@@H](c2ccccc2)C1
active: Potency [1] 11.7 µM

COc1ccccc1N1CCN(CCCNc2c(C)c(=O)n(C)c(=O)n2C)CC1
inactive: Potency [1]

COc1cc2c(CCNC(C)=O)c[nH]c2cc1O
inactive: Potency [1]

Cn1c(=O)c2[nH]c(-c3ccc(S(=O)(=O)O)cc3)nc2n(C)c1=O
inactive: Potency [1]

Cc1nc(N=Nc2ccc(S(=O)(=O)O)cc2S(=O)(=O)O)c(COP(=O)(O)O)c(C=O)c1O
inactive: activity change, negative = inhibition [1] 33.6% [at 5.25 µM]

Cn1cc(C(F)(F)F)nc1-c1ccc(OCC(O)CNCCOc2ccc(O)c(C(N)=O)c2)cc1 (configuration not stated)
inactive: Potency [1]

O=c1[nH]c(=S)[nH]c(-c2ccccc2)c1Cc1c(O)ccc2ccccc12
inactive: Potency [1]

CC(=O)NCCc1c[nH]c2ccc(O)cc12
inactive: outcome [2] | outcome [3] | outcome [4] | outcome [5] | outcome [6] | outcome [7] | outcome [8] | outcome [9] | outcome [10] inactive [at 46.1 µM] | outcome [11] inactive [at 38.3 µM] | outcome [12] | outcome [13] | outcome [14] | outcome [15] | outcome [16] | outcome [17] | outcome [18] | outcome [19]

Cc1nc(N=Nc2cc(S(=O)(=O)O)c3cc([N+](=O)[O-])cc(S(=O)(=O)O)c3c2)c(COP(=O)(O)O)c(C=O)c1O
inactive: Potency [1]

O=C(O)Cc1c[nH]c2ccc(O)cc12
inactive: outcome [2] | outcome [3] | outcome [4] | outcome [5] | outcome [6] | outcome [7] | outcome [8] | outcome [9] | outcome [10] | outcome [11] | outcome [12] | outcome [13] | outcome [14] | outcome [15] | outcome [16] | outcome [17] | outcome [18] | outcome [20] | outcome [19]

Nc1ccc(-c2ccc3ccccc3n2)cc1
inactive: Potency [1]
